Data on eight compounds can be found in PubChem BioAssay (NCI).

This is part of a sample that, as a whole, favours compounds with a hit. Of some 83,000 tested, about 20% had one in any assay.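 The endpoint reported here, percent growth, reads 100 for growth as untreated, 0 for no net growth and -100 for all cells dead.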 A number with no mark means an inactive call. Calls of active or inactive are those of the source. The calls were made as follows: active = growth percent below 10; inactive = the rest.

Holding throughout (assay): NCI-60 one-dose screen, 48 h (100 = growth as untreated, 0 = no growth, -100 = all killed)
One assay deals with SK-MEL-2 melanoma. The following applies: 10 µM unless noted.
A further assay relates to EKVX NSCLC. As to conditions: 10 µM unless noted.
The test system of another assay is SN12C renal. The following applies: 10 µM unless noted.
The next assay has as its system UO-31 renal. The following applies: 10 µM unless noted.
A further assay relates to ACHN renal. The following applies: 10 µM unless noted.
Another assay has as its system CAKI-1 renal. The following applies: 10 µM.
The test system of the next assay is A498 renal. As to conditions: 10 µM unless noted.
The next assay concerns CCRF-CEM leukemia. As to conditions: 10 µM unless noted.
For another assay, the system named is MOLT-4 leukemia. As to conditions: 10 µM unless noted.
In a further assay the test system is SR leukemia. The following applies: 10 µM unless noted.
For the next assay, the system named is RPMI-8226 leukemia. The following applies: 10 µM unless noted.
Another assay deals with OVCAR-8 ovarian. The following applies: 10 µM unless noted.
A further assay deals with OVCAR-5 ovarian. The following applies: 10 µM unless noted.
A further assay concerns OVCAR-4 ovarian. As to conditions: 10 µM unless noted.
Another assay has as its system SK-OV-3 ovarian. The following applies: 10 µM unless noted.
The subject of a further assay is IGROV1 ovarian. As to conditions: 10 µM unless noted.
A further assay has as its system OVCAR-3 ovarian. The following applies: 10 µM unless noted.
Another assay relates to NCI/ADR-RES ovarian. The following applies: 10 µM unless noted.
The subject of a further assay is HS 578T breast. As to conditions: 10 µM unless noted.

Consider `O=C(NCCNc1nccc(-c2c(-c3cccc(O)c3)nc3sccn23)n1)c1cc(N2CCOCC2)cc(C(F)(F)F)c1`, for which the growth in the assay with SK-MEL-2 melanoma was 64.5%; with EKVX NSCLC, 88.6%; in the assay on SN12C renal, 89.8%; with UO-31 renal, 87.5%; in the assay with ACHN renal it was 79.4%; with CAKI-1 renal, 82.5%. Further, the growth in the assay on A498 renal is 92.8%; with CCRF-CEM leukemia it was 52.9%; with MOLT-4 leukemia, 68.6%; in the assay with SR leukemia it was 97.3%; with RPMI-8226 leukemia, 67%; in the assay with OVCAR-8 ovarian, 78.1%. For the same compound, the growth was 101% in the assay with OVCAR-5 ovarian; 133% with OVCAR-4 ovarian; 94% with SK-OV-3 ovarian; 80.4% in the assay on IGROV1 ovarian; 107% in the assay with OVCAR-3 ovarian; 103% with NCI/ADR-RES ovarian.
`Cc1cc(NC(=O)c2cccc(C(F)(F)F)c2)ccc1-n1ccc2c(NC(=O)c3ccccc3)nccc21`: the growth was 101% in the assay on SK-MEL-2 melanoma; 94.1% in the assay with EKVX NSCLC; 94% with SN12C renal; 78.5% with UO-31 renal; 106% in the assay with ACHN renal; 93.1% in the assay on CAKI-1 renal. In addition, the growth in the assay on A498 renal is 112%; in the assay on CCRF-CEM leukemia it was 88.3%; with MOLT-4 leukemia, 87.8%; in the assay on SR leukemia, 96.3%; with OVCAR-8 ovarian it was 98.2%; in the assay on OVCAR-5 ovarian, 98.3%. Further, the growth in the assay with OVCAR-4 ovarian is 96.7%; with SK-OV-3 ovarian, 108%; with IGROV1 ovarian it was 92.7%; in the assay on OVCAR-3 ovarian it was 95.7%; in the assay with NCI/ADR-RES ovarian it was 102%.
As for `CC(C)C1(C(C)C)NC(=O)NC1=O`, the growth was 108% in the assay on SK-MEL-2 melanoma; 92.7% in the assay with EKVX NSCLC; 99% with SN12C renal; 78.4% in the assay with UO-31 renal; 106% in the assay on ACHN renal; 88.9% in the assay on CAKI-1 renal. Also, the growth is 93.8% with A498 renal; 93.7% in the assay on CCRF-CEM leukemia; 97.6% in the assay with MOLT-4 leukemia; 117% in the assay on RPMI-8226 leukemia; 110% in the assay on OVCAR-8 ovarian; 101% in the assay on OVCAR-5 ovarian. The growth in the assay on OVCAR-4 ovarian was 107%; in the assay on SK-OV-3 ovarian, 108%; with IGROV1 ovarian it was 99.4%; in the assay with OVCAR-3 ovarian it was 110%; in the assay on HS 578T breast it was 92.6%; with NCI/ADR-RES ovarian, 103%.
On to `O=S1(=O)N(CCNc2nccc(-c3c(-c4cccc(O)c4)nc4sccn34)n2)CCN1Cc1ccccc1`, for which the growth with SK-MEL-2 melanoma is 19.2%; in the assay with EKVX NSCLC, 90.9%; with SN12C renal it was 64.1%; in the assay on UO-31 renal it was 43.8%; in the assay with ACHN renal it was 41.1%; in the assay on CAKI-1 renal it was 39.4%. For the same compound, the growth is -20.9% (active) with A498 renal; 31.9% in the assay on CCRF-CEM leukemia; 63.1% with MOLT-4 leukemia; 55.4% in the assay with SR leukemia; 47.4% in the assay on RPMI-8226 leukemia; 48.3% in the assay with OVCAR-8 ovarian. Moreover, the growth in the assay with OVCAR-5 ovarian was 113%; in the assay on OVCAR-4 ovarian, 110%; in the assay on SK-OV-3 ovarian, 52.9%; in the assay on IGROV1 ovarian it was 51.9%; with OVCAR-3 ovarian it was 64.9%; with NCI/ADR-RES ovarian, 74%.
Turning to `Cc1ccc[n+](CC(=O)c2cccc3ccccc23)c1`, the growth in the assay with SK-MEL-2 melanoma was 106%; with EKVX NSCLC, 95.9%; with SN12C renal, 102%; with UO-31 renal it was 89.5%; in the assay on ACHN renal it was 103%; with CAKI-1 renal, 100%. For the same compound, the growth is 90% in the assay on A498 renal; 101% in the assay with CCRF-CEM leukemia; 98% in the assay with MOLT-4 leukemia; 112% in the assay on SR leukemia; 101% in the assay with RPMI-8226 leukemia; 114% with OVCAR-8 ovarian. In addition, the growth is 98.6% in the assay on OVCAR-5 ovarian; 103% with OVCAR-4 ovarian; 96% with IGROV1 ovarian; 98.6% in the assay with OVCAR-3 ovarian; 106% with HS 578T breast; 108% with NCI/ADR-RES ovarian.
For `COC1=C(OC)C(=O)C=CC1=O`, the growth with SK-MEL-2 melanoma is 112%; in the assay on EKVX NSCLC, 121%; with SN12C renal it was 103%; in the assay on UO-31 renal, 89.1%; in the assay with ACHN renal, 103%; in the assay with CAKI-1 renal it was 115%. Further, the growth in the assay with A498 renal is 120%; in the assay on CCRF-CEM leukemia it was 46%; with MOLT-4 leukemia it was 12.6%; with SR leukemia, 38.1%; in the assay on RPMI-8226 leukemia it was 91.4%; in the assay on OVCAR-8 ovarian, 110%. Moreover, the growth was 116% in the assay with OVCAR-5 ovarian; 102% with OVCAR-4 ovarian; 114% with SK-OV-3 ovarian; 96.5% in the assay on IGROV1 ovarian; 83.6% with OVCAR-3 ovarian; 109% in the assay on NCI/ADR-RES ovarian.
Regarding `O=C1C(Cl)=C(Nc2ccccc2)C(=O)C(Cl)=C1Nc1ccccc1`, the growth with SK-MEL-2 melanoma was 113%; with EKVX NSCLC, 114%; in the assay on SN12C renal, 109%; in the assay with UO-31 renal it was 94.2%; in the assay with ACHN renal it was 109%; in the assay with CAKI-1 renal, 106%. The growth in the assay with A498 renal is 78.6%; in the assay with CCRF-CEM leukemia, 103%; in the assay with MOLT-4 leukemia, 114%; in the assay on SR leukemia, 111%; with RPMI-8226 leukemia, 107%; with OVCAR-8 ovarian, 103%. Also, the growth was 112% in the assay on OVCAR-5 ovarian; 115% with OVCAR-4 ovarian; 110% with IGROV1 ovarian; 119% in the assay on OVCAR-3 ovarian; 102% with NCI/ADR-RES ovarian.
As to `O=C(Nc1ccc(-n2cc(-c3ccncc3)c(-c3ccc(O)c(Cl)c3)n2)cc1)Nc1ccc(Cl)c(C(F)(F)F)c1`, the growth is -42.2% (active) in the assay with SK-MEL-2 melanoma; 19.5% in the assay on EKVX NSCLC; 19.1% in the assay on SN12C renal; 13.6% in the assay on UO-31 renal; 13.2% in the assay with ACHN renal; -3.83% (active) with CAKI-1 renal. Further, the growth in the assay with A498 renal is 63.5%; in the assay with CCRF-CEM leukemia, 7.92% (active); in the assay on MOLT-4 leukemia it was 9.62% (active); with SR leukemia, 4.23% (active); in the assay on RPMI-8226 leukemia, -19.2% (active); with OVCAR-8 ovarian it was 15.2%. The growth is 43.4% in the assay on OVCAR-5 ovarian; 42.2% in the assay on OVCAR-4 ovarian; 32.6% with SK-OV-3 ovarian; 22.8% in the assay on IGROV1 ovarian; 1.16% (active) in the assay with OVCAR-3 ovarian; 17.9% in the assay on NCI/ADR-RES ovarian.
